# Experimental data as given in the supplement of paper PMC3334620.
# The full ranking holds about 33,000 sequences; the median of “E-score (-0.5 to 0.5)” is about -0.035, and the highest 2% start at about 0.34. The full list was thinned out, with the highest values kept by preference.
# Target: T1, Mot3 (UniProt P54785)
# T1 sequence: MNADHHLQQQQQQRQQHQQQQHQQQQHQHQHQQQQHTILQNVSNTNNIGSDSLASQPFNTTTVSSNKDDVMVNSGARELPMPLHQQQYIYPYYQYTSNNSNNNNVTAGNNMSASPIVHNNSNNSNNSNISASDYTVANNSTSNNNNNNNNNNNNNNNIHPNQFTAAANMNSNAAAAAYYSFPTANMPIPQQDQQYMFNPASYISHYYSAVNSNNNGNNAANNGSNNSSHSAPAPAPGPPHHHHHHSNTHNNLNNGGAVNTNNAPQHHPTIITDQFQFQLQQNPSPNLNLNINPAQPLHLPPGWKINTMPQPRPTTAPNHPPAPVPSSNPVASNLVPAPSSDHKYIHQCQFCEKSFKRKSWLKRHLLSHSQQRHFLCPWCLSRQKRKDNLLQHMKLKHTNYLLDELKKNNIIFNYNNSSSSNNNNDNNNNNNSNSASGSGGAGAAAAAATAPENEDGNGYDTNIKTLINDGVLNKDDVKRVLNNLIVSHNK
# Test: PBM E-score (8-mer binding enrichment) (E-score (-0.5 to 0.5)); higher = stronger / more preferred TF binding
# Conditions: protein concentration: 200 nM; construct: GST-full length
# Description: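 Universal 'all 10-mer' protein binding microarrays (Agilent AMADID 015681) probed with GST-tagged S. cerevisiae TFs (full-length or DBD) made by in vitro transcription/translation (PURExpress), about 100-200 nM. Bound TF was detected with fluorescent anti-GST. Each ungapped 8-mer (which stands for itself and its reverse complement) is scored by the PBM enrichment score (E-score), a modified Wilcoxon-Mann-Whitney statistic from -0.5 to +0.5, computed with the Universal PBM Analysis Suite. Scale: above 0.35 generally sequence-specific binding.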
row,Sequence,PBM E-score
1,GGGGGGAA,-0.375
2,AGCCTCAA,-0.265
3,AGACTTTC,-0.187
4,TGTAAAAA,0.379
5,GGACTACA,0.102
6,CGGCACCA,-0.159
7,CCCAGCGC,-0.0444
8,CTGCAGTC,-0.106
9,GTATCCAA,-0.0981
10,ATTAGAAC,0.0827
11,GCTATGTA,0.341
12,GGACAAAC,0.0402
13,CTGTATTC,0.185
14,ACTGCGCA,-0.17
15,CTTAGCCC,-0.079
16,ATGTATTC,0.363
17,AAAGGCTG,0.0993
18,GAGGCCCC,-0.242
19,AAATTACG,0.249
20,CGTTAACA,0.244
21,GCACAAGC,0.117
22,GGCACGGA,0.397
23,ATATGTAG,0.202
24,CGTGTTGA,0.395
25,AAGGAAGA,-0.0092

row,Sequence,PBM E-score
1,GATTGAAC,0.142
2,CATACACG,0.316
3,ATTAACAA,0.328
4,AACACACT,0.22
5,ACAACGTG,0.114
6,GAATCTAA,-0.0012
7,AGTACCTG,0.378
8,AACAGGAC,0.19
9,ATCTTGGG,-0.157
10,ATCAATGC,-0.189
11,ATCTACAC,0.375
12,CTGTTTTA,0.0859
13,AGTAGGAT,0.0448
14,CACACACG,0.159
15,ACATGCCT,0.366
16,TGGGCAAA,-0.0148
17,CAGTACTG,-0.132
18,ATCAGCCC,-0.272
19,GACGGTTA,-0.0411
20,CAACAACA,0.315
21,AGGGACTG,-0.226
22,AATCTATG,-0.00189
23,AACCTGGG,0.0477
24,ATGGCATC,-0.162
25,GATTTACA,0.332

row,Sequence,PBM E-score
1,TCAAGTCA,0.0447
2,GAAATACA,0.328
3,CGACTTCC,-0.0315
4,AGGTTGGA,-0.173
5,GCGAGGCA,0.148
6,AAGGAAGG,0.176
7,ATATTAAA,0.184
8,ACGGCACT,-0.139
9,TGCCTACA,0.487
10,GTATTCCA,0.0481
11,AACTCTAG,0.00906
12,ATTTCCTC,-0.0476
13,CAGTGTTA,0.212
14,GGAGCGCA,-0.281
15,CGGCACTA,-0.184
16,AAGATGTA,0.194
17,GGCCTAAA,0.0327
18,CATGTAAC,0.382
19,AGTGCCTA,0.484
20,CTCGGCTA,-0.0141
21,AGAGAGAG,-0.326
22,ATAGGCTA,0.0381
23,ATATACGA,0.14
24,CACTACGG,-0.1
25,AAGCCTTA,-0.147

row,Sequence,PBM E-score
1,ACGGTACT,-0.207
2,ATACATAT,0.359
3,AGGAGGCC,-0.263
4,CGCACATA,-0.146
5,GACATAGA,0.0532
6,AGGGTCAA,-0.0327
7,GTCTGATA,0.0245
8,GGGCCCAC,-0.255
9,GTGTTGTA,0.283
10,CAGAGGCA,0.299
11,TGTTAACA,0.361
12,CGGGCAAC,-0.129
13,GCCTCGCC,-0.17
14,ACCCTTTG,-0.147
15,CTTATGTA,0.342
16,TGATGTAA,0.281
17,CCTATTAC,0.344
18,AACACAGC,0.268
19,GGCCCAGA,-0.411
20,CCCCTACA,0.0392
21,ATGAGGCA,0.364
22,GCTCCTAA,0.118
23,ACTTTCCG,-0.182
24,CCGGCGAC,-0.266
25,ATGTAAGA,0.309

row,Sequence,PBM E-score
1,GTAAGTAA,0.169
2,GTAGAAGA,-0.00994
3,TGTACACA,0.34
4,ACATGACA,0.343
5,CAAAGAAC,0.197
6,AAATGCCT,0.377
7,CCCCTTGC,-0.152
8,CAATACAC,0.331
9,ACCAGTAA,0.016
10,ATGGAACA,-0.111
11,AAGGCATG,0.303
12,TCCGTTCA,-0.194
13,AGTAGGCA,0.481
14,ATAGGCAT,0.412
15,CCGCAGGC,0.272
16,GAGGGTGA,-0.208
17,AGTTAGGA,0.108
18,AGATACCT,-0.096
19,CGAAGTAA,0.174
20,ATCTGAAC,-0.219
21,CAGGAAAC,0.445
22,GAAGGATA,-0.0542
23,AGAGGAAA,0.0488
24,ACCGAGGA,-0.111
25,CGCGTAAA,0.392

row,Sequence,PBM E-score
1,AAAGCCGG,-0.133
2,CGCCTGCA,0.23
3,CTAACATA,0.156
4,GACATGGA,0.167
5,GAATGCAA,-0.0468
6,ACGAACAG,-0.0228
7,CCACAAGG,0.094
8,ACTTTACA,0.313
9,AACCTTCA,0.215
10,AGCAGAAT,0.059
11,GGCGTGTA,0.383
12,ATGCAAAG,0.128
13,ATTTTTAC,0.34
14,GTGCGATA,-0.123
15,GCATAGGC,0.166
16,ACAGGAAT,0.107
17,AACATGCA,0.324
18,AGGAGGCA,0.382
19,GGGGGGAC,-0.254
20,CTTAAGAC,-0.0312
21,AACACGAC,0.344
22,AGAGGCAC,0.465
23,CGTGCTTC,0.0855
24,AGTACACA,0.313
25,CTCGAAAA,-0.084

row,Sequence,PBM E-score
1,AGGAAACT,0.421
2,CACTCTAG,-0.145
3,ACATGAAC,0.256
4,AAGAACTG,-0.196
5,CCTCTAGA,-0.0256
6,GAAAGGAC,-0.118
7,AGGCACCT,0.491
8,AGCTACAT,0.145
9,ACATGACT,0.211
10,CGCAGGTA,0.35
11,GAGGGACC,-0.298
12,TGCCTCAA,0.365
13,ATACCTAA,0.071
14,CGCGTTAA,0.368
15,CAATTGAA,-0.0107
16,ATCAGGAA,0.343
17,GCGCGTAC,0.117
18,GCAAGGCA,0.469
19,ATGCACAT,0.207
20,GACGTGTA,0.318
21,TCGATAGA,-0.0212
22,CAACAGTG,-0.0633
